The values below come from PubChem BioAssay (NCATS).

The structures appear in SMILES notation. The list shows a part of the results. Results filed as inconclusive are left out. Unmarked numbers belong to inactive results. Active and inactive are the calls of the source. Calls come from the whole dose curve; as a rule, active = well fitted inhibition curve with a large enough effect; inconclusive = small, poorly fitted or top-dose-only effect; inactive = flat fitted curve, though single readings scatter.
% is set by controls: 0 for no effect and ±100 for the full control effect; potency is the fitted concentration of half-maximal effect.

This test in a line: qHTS Assay for Inhibitors of Fructose-1,6-bisphosphate Aldolase from Giardia Lamblia: Mammalian cellular toxicity (AID 2786).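 Note: compound exposure lasted 48 h before reading; nearly all actives have a fitted effect of over 60% in size.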 The settings on record: mammalian cell viability counter-screen; series mostly up to 57.5 µM; viability change, negative = toxicity: at the top concentration. The text has this: NIH Chemical Genomics Center [NCGC]
NIH Molecular Libraries Probe Production centers Network [MLPCN]
Assay Provider: Osnat Herzberg, University of Maryland
The objective of this project is to obtain compounds that inhibit Giardia lamblia growth. G. lamblia is a human pathogen which afflicts impoverished nations; it is the most common cause of outbreaks of diarrhea in the United States. During the course of our study of potential drug targets in Giardia, we have identified the Class II (Zn2+ functions in electrophilic catalysis) fructose-1,6-bisphosphate aldolase (FBPA) as an excellent candidate for drug targeting. FBPA is a key glycolytic pathway enzyme, essential for G. lamblia survival. The human FBPA belongs to the Class I aldolases, which have a different substrate binding site structure and a radically different catalytic mechanism (employing a lysine-Schiff base intermediate). Therefore, affinity-based or mechanism-based inhibitors of the Giardia FBPA are expected not to interfere with the catalytic function of the human FBPA.
A glyceraldehyde-3-phosphate dehydrogenase/triose phosphate isomerase/NAD/arsenate coupled assay was adapted to the 1536-well HTP format for use in the primary screen. This was done by coupling it to a diaphorase/resazurin/resorufin reaction that can be monitored by fluorescence (excitation, 544 nm; emission, 590 nm). Compounds identified in this screen will be further evaluated by coupling the glycerol-3-phosphate/triose phosphate isomerase/NADH assay to a phenazine methosulfate/tetranitroblue tetrazolium color reaction. False positives due to the dehydrogenases and diaphorase inhibition will be eliminated, and selectivity assay will triage inhibitors of mammalian triose phosphate isomerase and the Class I FBPA. G. lamblia FBPA inhibitors identified by the in vitro analyses will be examined for growth inhibition of Giardia trophozoites, and for cytotoxicity in human cells.
This assay addresses whether hits in the primary screen are cytotoxic to mammalian cells, using Chinese hamster ovary cells as a surrogate.
2uL/well media was dispensed per well into 1536-well white solid-bottom plates using Multidrop Combi dispenser. Subsequently, 23 nL/well compound solutions or DMSO controls were dispensed to the assay plates via a pintool workstation. The Chinese hamster ovary (CHO) cells were grown in T225 flasks to 70% confluence under a standard cell culture condition (ATCC), detached with 0.25% Trypsin/EDTA, and seeded at 250 cells/well in 5uL medium (Dulbecco's Modified Eagle Medium, 10% fetal bovine serum, 1x penicillin/streptomycin). The plates were incubated at 37 °C with 5% CO2 and 95% humidity for 48 hours, and then ATP content was measured following the addition of 4uL/well of ATPlite reagent and a 20 min incubation on a ViewLux plate reader.
Keywords: Fructose-bisphosphate aldolase, FBPA , Giardia lamblia , Giardia, HTS, Inhibitors
A general note: Quantitative high-throughput screening tests each substance at several concentrations.
As for `Cc1cc(C)nc(N/N=C/c2ccc([N+](=O)[O-])o2)n1`, the “viability change, negative = toxicity” value is 0.383%. On the same count and under the same terms, in the case of `OCCN1CCN(C(=S)c2ccc(-c3ccccc3)cc2)CC1` it was 6.87%; in that of `O=c1[nH]c(=S)[nH]c2[nH]c(=S)[nH]c12`, -1.2%; in that of `CN1C(=O)/C(=C\c2ccc(-c3ccccc3)o2)SC1=S`, -4.51%. Still for that read-out and setting: in the case of `CC1CCCN(S(=O)(=O)c2ccc(C(=O)Nc3nnc(-c4ccncc4)o3)cc2)C1` (stereo not given) it was -6.34%; in that of `CN(C)CCOc1ccc(Cl)cc1C(C)(C)C`, -4.49%. On the same count and under the same terms, in the case of `Cc1nc2ccc(NC(=S)N3CCC(C)CC3)cc2nc1C` it was -5.49%; in that of `Cc1cccc(-c2nnc(SCC(=O)O)n2Cc2ccccc2)c1`, 3.23%; in that of `Cc1nnc(SCC2=C(C(=O)O)N3C(=O)C(NC(=O)Cn4nc(C)c(Cl)c4C)C3SC2)s1` (stereo not given), 3.23%. Turning to `CCN(CC(=O)NC(=O)NCc1ccccc1)Cc1nc2ccccc2c(=O)[nH]1`, the “viability change, negative = toxicity” value is -3.84%. Take `COC(=O)CC1=NN(c2nc(C)cc(C)n2)C(=O)C1`: the “viability change, negative = toxicity” value was 1.41%. The same measure, in the same setting: in the case of `Cn1nnc(NC(=S)NC(=O)c2ccccc2)n1` it was -1.08%; in that of `O=S(=O)(c1ccc(NC(=S)NN=C(C2CC2)C2CC2)cc1)N1CCOCC1`, 1.01%. On the same count and under the same terms, in the case of `Cc1cc(C)c2c(=O)[nH]c(SCC(=O)Nc3ccc(Br)cc3)nc2n1` it was -8.04%; in that of `COc1ccccc1CN1CCN(Cc2cc(OC)c(OC)cc2OC)CC1`, 3.82%. Still for that read-out and setting: for `COc1ccc(OC)c(Nc2nc(-c3ccc(O)c(O)c3)cs2)c1` the value was -22.2%.

Regarding `CCc1ccc2c(c1)C1(NN=C(c3ccccc3)S1)C(=O)N2` (stereo not given), the Potency is 25.1 µM (active).

Take `CNC(=S)N/N=C/c1ccc(N2CCOCC2)s1`: the “viability change, negative = toxicity” value is -3.94%. The same measure, in the same setting: for `COc1ccc(C(=O)NC(=S)N2CCCCC2c2cccnc2)cc1OC` (stereo not given) the value was 1.32%; for `CCN(CC(=O)Nc1ccc(S(=O)(=O)N2CCCC2)cc1)CC(=O)Nc1cccc(OC)c1`, -4.57%.

On to `O=C(NC(=S)Nc1ncccn1)c1ccccc1Br`, for which the “viability change, negative = toxicity” value was -18.1%. Same read-out and setting: for `COc1ccc(N=Nc2c(-c3ccc(OC)cc3)[nH]oc2=O)cc1` the value was -3.71%; for `CC(=O)NC1CCN(CC(=O)Nc2nccs2)CC1`, -4%. As to `Cc1nc(N2CCOCC2)sc1C(=O)NN`, the “viability change, negative = toxicity” value was -2.56%. For the compound `Cn1c(=O)[nH]c(=O)c2c1[nH]c(=S)n2Cc1ccccc1`, the “viability change, negative = toxicity” value was 0.432%. `O=c1nc(N/N=C/c2ccco2)cn[nH]1`: the “viability change, negative = toxicity” value is 3.52%. With `COc1cc(CN2CCN(Cc3ccc(C)cc3)CC2)c([N+](=O)[O-])cc1OC`, the “viability change, negative = toxicity” value is -16%.

Consider `COCCN(C(=S)Nc1ccccc1OC)C1CCN(C(C)C)CC1`, for which the “viability change, negative = toxicity” value was 1.84%. The same measure, in the same setting: in the case of `CN1CCCc2cc(C#N)c(=O)[nH]c21` it was -2.91%; in that of `O=C(Nc1ccccc1Cl)O/N=C(/c1ccccc1)c1ccccn1`, 0.929%. Still for that read-out and setting: in the case of `C=C(C)CNC(=S)N/N=C/c1ccccc1OCC(=O)O` it was 21.4%; in that of `O=C(CN1C(=O)COc2ccccc21)Nc1ccc(F)cc1`, -16.3%; in that of `O=C(CSc1cccc[n+]1[O-])c1ccc(-c2ccccc2)cc1`, -27.7%. `COc1ccc(CN2CCN(Cc3ccc(OC)c(OC)c3OC)CC2)cc1`: the “viability change, negative = toxicity” value is -1.43%. Same read-out and setting: for `Oc1[nH]c2ccc(Br)cc2c1N=Nc1nn[nH]n1` the value was -1.69%; for `O=C(N/N=C/c1ccccn1)c1cccnc1`, -13.3%. Consider `O=[N+]([O-])c1ccc2nc(-c3ccccn3)[nH]c2c1`, for which the Potency was 25.1 µM (active).

Turning to `C/C(=N\NC(N)=S)c1cccnc1`, the “viability change, negative = toxicity” value is 3.52%. Same read-out and setting: in the case of `C=CCNC(=S)/N=c1/ccccn1Cc1ccccc1` it was 25.2%; in that of `Cc1csc(NC(=O)CN2CCCCCC2)n1`, -7.59%.
